Here are results for four compounds from PubChem BioAssay (EPA / NIEHS).

The nature of assay [1]: ACEA_ER_80hr: ACEA Biosciences xCELLigence Real-Time Cell Analysis on Estrogen Receptor Agonism for Proliferation (AID 2282667; active means hit-call score of the fitted dose curve at least 0.9, where 1 is the maximum). To be noted: T47D proliferation, impedance (xCELLigence), 80 h. The method, boiled down:
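Real-time impedance growth kinetics of human T-47D breast cells read 80 h after dosing, gain-of-signal fitted relative to DMSO. Compounds: 1:4 serial series, top final concentration 100 uM, n = 2.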

The nature of assay [2]: ATG_CRE_CIS: Attagene CIS-FACTORIAL HepG2 Assay for human cAMP Responsive Element (CRE) binding protein 3 (AID 2282926). The note with it: HepG2 CRE cis-reporter, Attagene multiplexed mRNA; actives raise or lower the signal. A digest of the protocol: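 Multiplexed transcription-unit reporters transfected into HepG2; 24 h dosing; RT-PCR/capillary electrophoresis fluorescence read-out; bidirectional fit vs DMSO.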

Assay [3] has as its target CCAAT/enhancer-binding protein beta (Homo sapiens) (UniProt P17676). In words: ATG_C_EBP_CIS: Attagene CIS-FACTORIAL HepG2 Assay for human CCAAT/Enhancer Binding Protein (C/EBP) beta (AID 2282927). The note with it: HepG2 Attagene cis-factorial transcription factor reporter; actives raise or lower the signal. The method, boiled down:
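Endogenous C/EBPb-driven reporter transcripts measured in transfected human HepG2 cells at 24 h via RT-PCR and capillary electrophoresis of labelled fragments. Activity fitted in both directions relative to DMSO baseline.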

Assay [4] can be described thus: ATG_CMV_CIS: Attagene CIS-FACTORIAL HepG2 Assay for human CMV (Internal Marker) (AID 2282928).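 Further: endpoint acts as a background internal control marker rather than a target.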 To be noted: HepG2 CMV promoter reporter, transcription factor profiling; actives raise or lower the signal. The method, boiled down: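 Cell system: HepG2, transiently transfected multiple reporter units under cis promoters. Exposure: 24 h. Detection: RT-PCR, FAM labeling, HpaI digestion, capillary electrophoresis. Analysis: bidirectional, DMSO baseline.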

Assay [5] is described as follows: ATG_DR4_LXR_CIS: Attagene CIS-FACTORIAL HepG2 Assay for human Liver X Receptor (LXR), DR4 submotif (AID 2282929). To be noted: HepG2 Attagene DR4 cis-reporter, mRNA transcription; actives raise or lower the signal. The method, boiled down: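 The endpoint is DR4-element-driven reporter transcripts after 24 h chemical exposure of transfected HepG2 cells. These were measured via RT-PCR and capillary electrophoresis, and gain or loss of signal was fitted relative to DMSO controls.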

The target of assay [6] is Aryl hydrocarbon receptor (Homo sapiens) (UniProt P35869). In words: ATG_Ahr_CIS: Attagene CIS-FACTORIAL HepG2 Assay for human Aryl Hydrocarbon Receptor (Ahr) (AID 2282930). The note with it: HepG2 AhR cis-factorial reporter transcription; actives raise or lower the signal. A digest of the protocol:
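Reporter mRNA levels, quantified by RT-PCR and fluorescent capillary electrophoresis, reflect endogenous AhR transcriptional activity in HepG2 cells carrying transfected cis-promoter reporter constructs. Readout at 24 h post-dose; gain or loss fitted against DMSO baseline.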

Assay [7] is described as follows: ATG_AP_1_CIS: Attagene CIS-FACTORIAL HepG2 Assay for human Activator Protein 1 (AP-1) (AID 2282931). The note with it: HepG2 Attagene cis-factorial AP-1 reporter mRNA; actives raise or lower the signal. A digest of the protocol:
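Readout is reporter transcript level from endogenous transcription factor activity, quantified by RT-PCR with fluorescent primer extension and capillary electrophoresis. Transiently transfected HepG2 cells, 24 h exposure. Curves fitted both directions versus DMSO.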

A short description of assay [8]: ATG_AP_2_CIS: Attagene CIS-FACTORIAL HepG2 Assay for human Activator Protein 2 (AP-2) (AID 2282932). The note with it: HepG2 AP-2 cis-reporter, Attagene transcription factor profiling; actives raise or lower the signal. A digest of the protocol: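 Step one: transient transfection of HepG2 with reporter transcription units. Step two: 24 h chemical exposure. Step three: RNA extraction, RT-PCR, labelled fragment analysis by capillary electrophoresis; DMSO serves as baseline.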

Assay [9] is described as follows: ATG_BRE_CIS: Attagene CIS-FACTORIAL HepG2 Assay for human Bone Morphogenetic Protein (BMP) Response Element (BRE) (AID 2282933). The note with it: HepG2 BMP response element reporter, Attagene transcription factor profiling; actives raise or lower the signal. The method, boiled down: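 Endogenous transcription factor activity read in transiently transfected HepG2 cells after 24 h chemical exposure. Bidirectional curve fitting against DMSO; readout is reporter transcript level by RT-PCR with capillary electrophoresis of labelled products.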

Assay [10] addresses Retinoic acid receptor alpha (Homo sapiens) (UniProt P10276). In words: ATG_DR5_RAR_CIS: Attagene CIS-FACTORIAL HepG2 Assay for human Retinoic Acid Receptor Alpha (RARE), DR5 submotif (AID 2282934).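 On AC50: reporter responds to endogenous RAR alpha beta and gamma in HepG2 not RARA alone.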 The note with it: HepG2 Attagene cis-factorial RARE DR5 reporter, mRNA; actives raise or lower the signal. The method, boiled down:
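Reporter transcripts from a DR5-regulated unit, measured via RT-PCR plus capillary electrophoresis, reflect endogenous RAR activity in transiently transfected human HepG2 liver cells. Exposure lasted 24 h; gain or loss of signal scored against DMSO.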

Assay [11] has as its target Transcription factor E2F1 (Homo sapiens) (UniProt Q01094). In words: ATG_E2F_CIS: Attagene CIS-FACTORIAL HepG2 Assay for human E2F Transcription Factor 1 (AID 2282935). The note with it: HepG2 Attagene cis-reporter, E2F reporter RNA transcripts; actives raise or lower the signal. The method, boiled down: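 Total RNA from 24 h-treated, reporter-transfected HepG2 cells undergoes DNase I treatment, oligo(dT) reverse transcription, PCR and 6-FAM primer extension before capillary electrophoresis.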

Assay [12] can be described thus: ATG_E_Box_CIS: Attagene CIS-FACTORIAL HepG2 Assay for human Enhancer Box (E-box) (AID 2282936). To be noted: HepG2 E-box cis-reporter transcription, actives raise or lower the signal. A digest of the protocol:
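DMSO served as negative control and baseline for bidirectional fitting. Human hepatoma HepG2 cells, transiently transfected with cis-reporter constructs, were dosed 24 h; reporter mRNA read by RT-PCR and capillary electrophoresis.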

Assay [13] is described as follows: ATG_M_61_CIS: Attagene CIS-FACTORIAL HepG2 Assay for M61 Transcription Factor (Internal Marker) (AID 2282937). The note with it: HepG2 Attagene CIS-FACTORIAL M61 internal marker reporter; actives raise or lower the signal. A digest of the protocol: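 Readout is reporter mRNA by RT-PCR, fluorescent primer extension and capillary electrophoresis, with gain or loss fitted relative to DMSO. Transfected HepG2 cells carrying endogenous-TF-driven cis reporters were exposed to chemicals for 24 hours.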

Assay [14] is described as follows: ATG_EGR_CIS: Attagene CIS-FACTORIAL HepG2 Assay for human Early Growth Response 1 (EGR1) (AID 2282938). The note with it: HepG2 Attagene CIS-FACTORIAL EGR reporter mRNA; actives raise or lower the signal. A digest of the protocol: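 After 24 h compound exposure, RNA from reporter-transfected HepG2 cells was reverse-transcribed, PCR-amplified, fluorescently labelled and resolved by capillary electrophoresis. EGR1 reporter transcript changes, up or down, were fitted against DMSO, reflecting endogenous transcription-factor activity.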

Assay [15] can be described thus: ATG_M_19_CIS: Attagene CIS-FACTORIAL HepG2 Assay for M19 Transcription Factor (Internal Marker) (AID 2282939). The note with it: HepG2 Attagene CIS-FACTORIAL M19 internal marker reporter; actives raise or lower the signal. The method, boiled down: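 Internal marker readout, fitted in both directions against DMSO, from HepG2 cells carrying transfected cis-element reporter constructs; RT-PCR and capillary electrophoresis of reporter mRNA after 24 h exposure.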

The target in assay [16] is Hepatocyte nuclear factor 3-beta (Homo sapiens) (UniProt Q9Y261). In words: ATG_FoxA2_CIS: Attagene CIS-FACTORIAL HepG2 Assay for human Forkhead box A2 (FOXA2) (AID 2282942). The note with it: HepG2 cis-reporter transcription factor activity, 24 h; actives raise or lower the signal. The method, boiled down: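 Endogenous transcription factor activity is captured via cis-element-driven reporter transcripts in transfected HepG2. Total RNA taken at 24 h post-dosing; labelled RT-PCR products resolved by capillary electrophoresis. Gain or loss fitted versus DMSO.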

Assay [17] is described as follows: ATG_FoxO_CIS: Attagene CIS-FACTORIAL HepG2 Assay for human Forkhead box O (FoxO) (AID 2282943). To be noted: HepG2 Attagene cis-reporter, FoxO element, mRNA; actives raise or lower the signal. The method, boiled down: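 Endogenous transcription factor activity read from multiplexed cis-promoter reporter transcripts in transiently transfected HepG2, 24 h after dosing. Reporter RNA measured via RT-PCR plus capillary electrophoresis of FAM-labeled products; gain or loss relative to DMSO.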

The nature of assay [18]: ATG_GATA_CIS: Attagene CIS-FACTORIAL HepG2 Assay for human GATA Binding Protein (AID 2282944). To be noted: HepG2 GATA cis-element reporter, Attagene multiplex mRNA; actives raise or lower the signal. The method, boiled down: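 Reporter transcripts from a GATA cis-regulated unit, among multiplexed reporters in transfected HepG2 cells, were measured by RT-PCR with capillary electrophoresis after 24 h dosing. Induction or loss scored relative to DMSO.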

The nature of assay [19]: ATG_Ets_CIS: Attagene CIS-FACTORIAL HepG2 Assay for human Erythroblast Transformation Specific (ETS) (AID 2282941). The note with it: HepG2 ETS cis-reporter transcription, actives raise or lower the signal. The method, boiled down:
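After transient cis-reporter transfection, HepG2 cells receive test chemical for 24 h. Reporter mRNA levels, measured by RT-PCR and capillary electrophoresis fluorescence, are analysed bidirectionally relative to the DMSO baseline.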

Assay [20] in a line: ATG_ERE_CIS: Attagene CIS-FACTORIAL HepG2 Assay for Estrogen Response Element (ERE) (AID 2282940). The note with it: HepG2 ERE cis-reporter, Attagene RNA transcript; actives raise or lower the signal. The method, boiled down: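 After 24 h compound treatment, RNA from transfected HepG2 cells was reverse-transcribed, reporter cDNA PCR-amplified, FAM-labelled, HpaI-cut and resolved by capillary electrophoresis. ERE-driven cis reporter transcripts reflect endogenous factors; gain or loss scored against DMSO.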

Structures are written as SMILES. Records with an inconclusive call do not appear. The source made the active and inactive calls. How the source made its calls, unless noted: active means hit-call score of the fitted dose curve at least 0.9, where 1 is the maximum; inactive means score below 0.9.

Transcription factor E2F1 (Homo sapiens), sequence (Q01094 whole entry, looked up): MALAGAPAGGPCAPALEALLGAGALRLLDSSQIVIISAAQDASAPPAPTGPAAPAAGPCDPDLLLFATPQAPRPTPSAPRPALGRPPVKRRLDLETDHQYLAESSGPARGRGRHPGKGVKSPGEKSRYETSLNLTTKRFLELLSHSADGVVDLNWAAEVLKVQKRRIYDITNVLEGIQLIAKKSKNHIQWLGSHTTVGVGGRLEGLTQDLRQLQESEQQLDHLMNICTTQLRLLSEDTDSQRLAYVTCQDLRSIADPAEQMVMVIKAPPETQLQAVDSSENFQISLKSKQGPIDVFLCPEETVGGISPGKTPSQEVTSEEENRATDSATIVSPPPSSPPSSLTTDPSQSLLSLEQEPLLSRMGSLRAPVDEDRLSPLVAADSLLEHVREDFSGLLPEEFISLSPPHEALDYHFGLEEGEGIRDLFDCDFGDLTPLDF
CCAAT/enhancer-binding protein beta (Homo sapiens), sequence (P17676 whole entry, looked up, the tested form may be a part): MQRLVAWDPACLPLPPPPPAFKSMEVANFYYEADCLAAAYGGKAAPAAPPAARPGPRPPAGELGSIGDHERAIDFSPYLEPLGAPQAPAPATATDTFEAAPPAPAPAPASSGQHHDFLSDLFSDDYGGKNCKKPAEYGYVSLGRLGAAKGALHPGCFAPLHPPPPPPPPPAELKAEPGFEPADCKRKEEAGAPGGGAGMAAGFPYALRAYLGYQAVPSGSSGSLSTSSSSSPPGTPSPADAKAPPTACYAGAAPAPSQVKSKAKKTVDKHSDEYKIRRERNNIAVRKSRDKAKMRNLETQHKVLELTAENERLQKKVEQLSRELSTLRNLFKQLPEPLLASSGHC
Retinoic acid receptor alpha (Homo sapiens), sequence (P10276 whole entry, looked up): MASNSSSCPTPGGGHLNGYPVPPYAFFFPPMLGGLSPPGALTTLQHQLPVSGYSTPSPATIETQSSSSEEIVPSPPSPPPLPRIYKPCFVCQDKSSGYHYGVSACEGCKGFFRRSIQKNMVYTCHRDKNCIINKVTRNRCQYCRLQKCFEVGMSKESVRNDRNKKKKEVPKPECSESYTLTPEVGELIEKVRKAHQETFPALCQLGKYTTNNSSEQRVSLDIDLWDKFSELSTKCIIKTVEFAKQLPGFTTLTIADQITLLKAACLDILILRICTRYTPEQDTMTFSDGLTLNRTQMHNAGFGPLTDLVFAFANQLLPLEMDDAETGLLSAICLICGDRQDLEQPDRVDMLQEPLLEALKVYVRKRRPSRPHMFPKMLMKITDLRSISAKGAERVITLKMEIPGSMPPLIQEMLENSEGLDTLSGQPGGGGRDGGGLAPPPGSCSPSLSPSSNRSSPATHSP
Hepatocyte nuclear factor 3-beta (Homo sapiens), sequence (Q9Y261 whole entry, looked up): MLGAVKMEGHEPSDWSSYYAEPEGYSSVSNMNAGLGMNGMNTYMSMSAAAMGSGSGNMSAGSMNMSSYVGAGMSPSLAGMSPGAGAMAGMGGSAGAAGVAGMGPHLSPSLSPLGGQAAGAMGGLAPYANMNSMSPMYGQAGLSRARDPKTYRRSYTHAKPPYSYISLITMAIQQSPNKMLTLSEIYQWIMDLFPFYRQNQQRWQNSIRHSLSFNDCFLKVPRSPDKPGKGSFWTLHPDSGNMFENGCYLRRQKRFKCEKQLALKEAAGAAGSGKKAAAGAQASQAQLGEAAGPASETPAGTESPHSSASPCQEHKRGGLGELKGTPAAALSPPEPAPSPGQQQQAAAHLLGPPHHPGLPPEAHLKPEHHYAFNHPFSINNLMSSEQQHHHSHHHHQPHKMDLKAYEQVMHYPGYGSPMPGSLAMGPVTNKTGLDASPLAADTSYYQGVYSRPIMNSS
Aryl hydrocarbon receptor (Homo sapiens), sequence (P35869 whole entry, looked up): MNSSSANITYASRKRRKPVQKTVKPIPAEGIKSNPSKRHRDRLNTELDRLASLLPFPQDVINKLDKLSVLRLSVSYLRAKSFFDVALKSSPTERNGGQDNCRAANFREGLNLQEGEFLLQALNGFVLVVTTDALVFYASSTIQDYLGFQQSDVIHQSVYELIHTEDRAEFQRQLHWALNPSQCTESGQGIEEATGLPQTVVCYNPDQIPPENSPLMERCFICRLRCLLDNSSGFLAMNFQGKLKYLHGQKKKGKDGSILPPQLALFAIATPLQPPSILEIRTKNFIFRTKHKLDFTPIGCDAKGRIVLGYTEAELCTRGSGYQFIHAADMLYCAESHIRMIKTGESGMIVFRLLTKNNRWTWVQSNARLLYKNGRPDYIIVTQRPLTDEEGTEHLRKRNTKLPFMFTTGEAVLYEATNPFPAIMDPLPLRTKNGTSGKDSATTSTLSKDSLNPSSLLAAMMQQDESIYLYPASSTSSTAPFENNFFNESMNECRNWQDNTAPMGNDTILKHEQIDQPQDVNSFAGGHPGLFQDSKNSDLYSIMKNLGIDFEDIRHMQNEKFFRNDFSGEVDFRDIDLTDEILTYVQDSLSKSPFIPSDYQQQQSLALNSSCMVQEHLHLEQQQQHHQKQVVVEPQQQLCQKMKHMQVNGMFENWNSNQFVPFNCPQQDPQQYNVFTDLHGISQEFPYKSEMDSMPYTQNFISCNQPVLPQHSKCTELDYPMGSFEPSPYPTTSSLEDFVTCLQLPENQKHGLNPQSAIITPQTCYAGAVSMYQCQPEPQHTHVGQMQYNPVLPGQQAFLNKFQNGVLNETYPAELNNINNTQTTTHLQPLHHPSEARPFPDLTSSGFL

As to `N#CC1(N)CCCCC1`, the call in assay [1], in assay [2], in [3], in assay [4], in [5] and in assay [6] was inactive. Besides, the compound was classed as inactive in assay [7], in assay [8], in assay [9], in assay [10], in assay [11] and in assay [12]. Also, the result in assay [13], in assay [14], in assay [15], in assay [16], in assay [17] and in assay [18] was inactive.

As for `C=CC(=O)NC(C)(C)C`, the result in assay [1], in [2], in assay [3], in assay [5], in assay [6] and in assay [7] was inactive. Also, the compound was called inactive in [8], in [9], in assay [11], in [12], in assay [13] and in assay [14]. Besides, the compound was called inactive in [15], in assay [19], in [16], in assay [17] and in assay [18]. For the same compound, the values for the AC50 in assay [4] and in assay [10] were 48.7 µM (active) and 27.2 µM (active), respectively.

On to `CC(c1cc(C(C)(C)C)cc(C(C)(C)C)c1O)c1cc(C(C)(C)C)cc(C(C)(C)C)c1O`, for which the outcome in [1], in assay [2], in [3], in [4], in [5] and in assay [6] was inactive. In addition, the compound was classed as inactive in assay [7], in assay [8], in [9], in [10], in assay [11] and in [12]. In addition, the compound was classed as inactive in assay [13], in assay [14], in assay [15], in [19], in [16] and in assay [17]. Also, in assay [18], the call was inactive.

Consider `CCOc1ccc(NC(N)=O)cc1`, for which the call in assay [1], in assay [2], in [3], in [4], in [5] and in [6] was inactive. The result in assay [7], in assay [8], in [9], in assay [10], in assay [11] and in assay [12] was inactive. The compound was classed as inactive in assay [13], in assay [14], in assay [15], in assay [20], in assay [16] and in [17]. Moreover, the result in [18] was inactive.
